These results are taken from PubChem BioAssay.

A number with no mark means an inactive call. For some of these results: Measured potencies and affinities stand elsewhere. Activity calls are given as the source filed them. Unless noted, the rule behind the calls is not given here.

A short description of experiment [1]: antimalarial activity against Dd2 strain (AID 2302;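 active = growth inhibition above 50% at the single 2 µM test dose, taken to imply half-maximal potency below 2 µM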;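 note: 0% = DMSO untreated growth and 100% = chloroquine plus artemisinin killed control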). The settings on record: P. falciparum Dd2 in RBCs, LDH growth readout, 72 h; at 2 µM; stronger effect = higher value.
A short description of experiment [2]: human hepatoma cell viability loss – ATP luminescence, cytotoxicity control for P. falciparum antimalarial project, primary screen (AID 2303;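 active = inhibition above 50%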;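 note: 0% = DMSO wells and 100% = digitonin-killed cells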). The settings on record: HepG2 viability, 24-48 h, at 10 µM, stronger effect = higher value.
Experiment [3] deals with L-lactate dehydrogenase (Plasmodium falciparum (isolate CDC / Honduras)) (UniProt Q27743). As to the kind of experiment: PfLDH activity inhibition – cell lysate, 3D7 strain, counter-screen for P. falciparum growth inhibition project (AID 2304).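 Note: 0% = vehicle and 100% = reference inhibitor.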 The settings on record: P. falciparum 3D7 crude extract, LDH APAD/NBT absorbance; at 2 µM; stronger effect = higher value. A general note: Counterscreens check selectivity or assay interference.
Sequence of L-lactate dehydrogenase (Plasmodium falciparum (isolate CDC / Honduras)) (Q27743 whole entry, looked up): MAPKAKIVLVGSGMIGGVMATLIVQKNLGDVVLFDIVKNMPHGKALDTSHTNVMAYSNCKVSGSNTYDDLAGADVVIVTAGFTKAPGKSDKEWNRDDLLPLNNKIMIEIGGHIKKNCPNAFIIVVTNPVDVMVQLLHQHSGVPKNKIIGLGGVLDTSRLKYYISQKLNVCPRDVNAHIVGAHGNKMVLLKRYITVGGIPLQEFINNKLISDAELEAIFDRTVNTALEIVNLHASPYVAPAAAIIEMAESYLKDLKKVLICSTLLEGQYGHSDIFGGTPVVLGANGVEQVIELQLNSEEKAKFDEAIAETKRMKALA

Experiment [4] in a line: inhibition of 3D7 malaria parasite growth – strain 3D7 (AID 2306).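 Note: 0% = DMSO wells and 100% = chloroquine plus artemisinin control wells.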 The settings on record: P. falciparum 3D7 erythrocytic growth, LDH absorbance, 72 h; at 2 µM; stronger effect = higher value.
For experiment [5], the target named is Calcium-dependent protein kinase 1 (Plasmodium falciparum (isolate 3D7)) (UniProt P62344). As to the kind of experiment: PfCDPK1 kinase inhibitors, biochemical, TCAMS library (AID 1159585; cut-off not given, nearly all actives have IC50 up to about 0.98 µM;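 note: inhibitors leave more ATP so luminescence rises with inhibition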). The settings on record: recombinant PfCDPK1, Kinase-Glo ATP depletion luminescence. In general terms: Kinase-Glo measures the ATP left after a reaction by luminescence.
Sequence of Calcium-dependent protein kinase 1 (Plasmodium falciparum (isolate 3D7)) (P62344 whole entry, looked up): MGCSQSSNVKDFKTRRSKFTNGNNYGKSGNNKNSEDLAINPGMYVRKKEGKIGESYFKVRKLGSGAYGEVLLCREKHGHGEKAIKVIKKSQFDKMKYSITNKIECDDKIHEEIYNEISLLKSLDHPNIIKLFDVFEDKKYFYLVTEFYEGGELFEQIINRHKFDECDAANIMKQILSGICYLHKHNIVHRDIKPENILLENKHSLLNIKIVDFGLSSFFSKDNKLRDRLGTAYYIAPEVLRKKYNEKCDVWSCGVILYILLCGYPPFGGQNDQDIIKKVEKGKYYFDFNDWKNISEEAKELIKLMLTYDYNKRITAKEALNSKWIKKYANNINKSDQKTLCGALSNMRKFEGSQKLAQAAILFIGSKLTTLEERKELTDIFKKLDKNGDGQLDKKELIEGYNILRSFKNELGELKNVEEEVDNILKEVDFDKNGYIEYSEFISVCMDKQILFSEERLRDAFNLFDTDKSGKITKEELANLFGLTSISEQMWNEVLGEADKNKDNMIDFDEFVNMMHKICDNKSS
Experiment [6] has as its target Plasmodium falciparum protein kinase 6 (PK6, PF3D7_1337100) (UniProt Q8IDW1). As to the kind of experiment: PfPK6 kinase inhibitors, biochemical, TCAMS library (AID 1159586). The settings on record: recombinant PfPK6, Kinase-Glo ATP depletion luminescence.
Experiment [7] concerns the target Protein kinase 7 (PK7), Plasmodium falciparum 3D7 (PF3D7_0213400) (UniProt Q7YTF7). Briefly: inhibition of Plasmodium PK7 catalytic activity – biochemical, TCAMS antimalarial set, Kinase-Glo luminescence (AID 1159587). The settings on record: recombinant PfPK7, Kinase-Glo ATP depletion luminescence.
The target in experiment [8] is Calcium-dependent protein kinase 4 (Plasmodium falciparum (isolate 3D7)) (UniProt Q8IBS5). As to the kind of experiment: PfCDPK4 kinase inhibitors, biochemical, TCAMS library (AID 1159588; cut-off not given, nearly all actives have IC50 up to about 0.91 µM). The settings on record: recombinant PfCDPK4, Kinase-Glo ATP depletion luminescence.
Sequence of Calcium-dependent protein kinase 4 (Plasmodium falciparum (isolate 3D7)) (Q8IBS5 whole entry, looked up): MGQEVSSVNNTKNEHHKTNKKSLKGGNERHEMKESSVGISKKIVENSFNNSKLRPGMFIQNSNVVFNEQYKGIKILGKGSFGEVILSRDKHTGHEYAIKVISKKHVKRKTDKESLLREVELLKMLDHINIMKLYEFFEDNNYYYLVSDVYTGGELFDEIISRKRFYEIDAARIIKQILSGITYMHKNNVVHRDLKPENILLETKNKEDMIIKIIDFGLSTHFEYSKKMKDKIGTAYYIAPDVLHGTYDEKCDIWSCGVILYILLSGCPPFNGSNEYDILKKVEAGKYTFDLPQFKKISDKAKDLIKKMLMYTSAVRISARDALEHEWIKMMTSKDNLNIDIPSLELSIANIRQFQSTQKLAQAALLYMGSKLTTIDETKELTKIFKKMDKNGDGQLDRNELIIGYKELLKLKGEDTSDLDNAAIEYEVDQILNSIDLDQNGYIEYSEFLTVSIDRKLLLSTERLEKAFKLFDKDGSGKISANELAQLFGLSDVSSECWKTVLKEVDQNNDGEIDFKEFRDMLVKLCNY

Sequence of Protein kinase 7 (PK7), Plasmodium falciparum 3D7 (PF3D7_0213400) (Q7YTF7 1-343): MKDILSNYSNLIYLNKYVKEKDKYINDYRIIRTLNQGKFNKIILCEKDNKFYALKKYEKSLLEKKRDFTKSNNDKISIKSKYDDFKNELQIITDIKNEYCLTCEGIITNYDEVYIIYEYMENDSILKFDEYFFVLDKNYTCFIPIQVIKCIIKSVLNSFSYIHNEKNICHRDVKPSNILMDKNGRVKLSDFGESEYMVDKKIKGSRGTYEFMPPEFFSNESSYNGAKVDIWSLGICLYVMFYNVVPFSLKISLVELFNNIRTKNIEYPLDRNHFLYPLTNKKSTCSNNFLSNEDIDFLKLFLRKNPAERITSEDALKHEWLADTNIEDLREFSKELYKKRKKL
Sequence of Plasmodium falciparum protein kinase 6 (PK6, PF3D7_1337100) (Q8IDW1 1-305): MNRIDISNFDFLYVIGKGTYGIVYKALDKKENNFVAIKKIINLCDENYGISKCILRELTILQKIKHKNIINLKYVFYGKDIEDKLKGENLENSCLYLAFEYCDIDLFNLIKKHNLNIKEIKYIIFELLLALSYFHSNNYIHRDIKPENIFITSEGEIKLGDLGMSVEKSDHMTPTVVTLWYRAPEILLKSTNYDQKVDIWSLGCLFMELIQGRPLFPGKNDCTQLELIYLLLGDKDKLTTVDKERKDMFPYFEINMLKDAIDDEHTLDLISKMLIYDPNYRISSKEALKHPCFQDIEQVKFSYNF

As to `COC(=O)c1cccc(NC(=O)NC2CCN(c3ccnc(Nc4ccc(OC)cc4)n3)C2)c1` (stereo not given), the values for the growth inhibition in experiment [1] and in experiment [4] were 65% (active) and 99% (active), respectively. Also, the inhibition is 1% in experiment [2] and -3% in experiment [3]. Further, the outcome in experiment [5], in experiment [6], in experiment [7] and in experiment [8] was inactive.
Regarding `COc1ccccc1C(C)NCC(=O)Nc1cccc(C(=O)Nc2cccc(C(F)(F)F)c2)c1` (stereo not given), the growth inhibition was 39% in experiment [1] and 91% (active) in experiment [4]. For the same compound, the inhibition in experiment [2] was 34%; in experiment [3], 5%. Also, the outcome in experiment [5], in experiment [6], in experiment [7] and in experiment [8] was inactive.
Take `O=C(Nc1ccc(OC2CCN(Cc3ccc(F)cc3)C2)c(Cl)c1)c1cccs1` (stereo not given): the values for the growth inhibition in experiment [1] and in experiment [4] were 97% (active) and 98% (active), respectively. In addition, the inhibition in experiment [2] was 21%; in experiment [3], 2%. Further, the outcome in experiment [5], in experiment [6], in experiment [7] and in experiment [8] was inactive.
Regarding `CCCCN(CCCC)C(=N)c1cccc2c1CCCC2`, the growth inhibition is 9% in experiment [1] and 95% (active) in experiment [4]. Moreover, the inhibition in experiment [2] was 11%; in experiment [3], -2%. Besides, the outcome in experiment [5], in experiment [6], in experiment [7] and in experiment [8] was inactive.
In the case of `Cc1cccc(-c2nc(Nc3ccncc3)c3cc(N(C)C)ccc3n2)n1`, the values for the growth inhibition in experiment [1] and in experiment [4] were 63% (active) and 98% (active), respectively. In addition, the results for the inhibition in experiment [2] and in experiment [3] were 5% and -2%, respectively. Further, the outcome in experiment [5], in experiment [6], in experiment [7] and in experiment [8] was inactive.
For `CCOC(=O)C1=C(C)N=c2sc(=Cc3ccccc3O)c(=O)n2C1c1ccc(OC)c2ccccc12` (stereo not given), the growth inhibition in experiment [1] is 38%; in experiment [4], 97% (active). The inhibition in experiment [2] is -6%; in experiment [3], 1%. Also, the outcome in experiment [5], in experiment [6], in experiment [7] and in experiment [8] was inactive.
Regarding `Nc1nc2ccc(CN(C=O)c3ccc(C(=O)N[C@@H](CCC(=O)O)C(=O)O)cc3)cc2c(=O)[nH]1`, the growth inhibition was 94% (active) in experiment [1] and 93% (active) in experiment [4]. In addition, the inhibition is -5% in experiment [2] and 2% in experiment [3]. Besides, the outcome in experiment [5], in experiment [6], in experiment [7] and in experiment [8] was inactive.
Consider `CC(C)(C)C(=O)N1CCN(c2ccc([N+](=O)[O-])c(NC3CC3)c2)CC1`, for which the growth inhibition in experiment [1] is 97% (active); in experiment [4], 95% (active). Moreover, the inhibition is 8% in experiment [2] and 3% in experiment [3]. Also, the outcome in experiment [5], in experiment [6], in experiment [7] and in experiment [8] was inactive.
With `O=C(C=Cc1ccc(Cl)c(Cl)c1)NCCCCCN1CCC(CCCNC(=O)/C=C/c2ccccc2)CC1`, the growth inhibition was 33% in experiment [1] and 96% (active) in experiment [4]. Moreover, the inhibition in experiment [2] is 50% (active); in experiment [3], -9%. Moreover, the result in experiment [5], in experiment [6], in experiment [7] and in experiment [8] was inactive.
Take `O=C(NCc1cccc2ccccc12)[C@@H]1CCCN1C(=O)c1ccc(O)c(-c2ccc(Cl)c(Cl)c2)c1`: the growth inhibition in experiment [1] was 71% (active); in experiment [4], 98% (active). For the same compound, the inhibition in experiment [2] was -4%; in experiment [3] it was 2%. In addition, the outcome in experiment [5], in experiment [6], in experiment [7] and in experiment [8] was inactive.
For the compound `CCNc1cc(C(=O)N[C@@H](Cc2ccccc2)[C@H](O)CNCc2cccc(OC)c2C)cc(N2CCCCS2(=O)=O)c1`, the values for the growth inhibition in experiment [1] and in experiment [4] were 98% (active) and 97% (active), respectively. Moreover, the figures for the inhibition in experiment [2] and in experiment [3] were 8% and -1%, respectively. Besides, the result in experiment [5], in experiment [6], in experiment [7] and in experiment [8] was inactive.
Consider `O=C(C=Cc1ccc(Cl)c(Cl)c1)NCCCCCN1CCC(CCNC(=O)c2ccc3c(c2)OCO3)CC1`, for which the results for the growth inhibition in experiment [1] and in experiment [4] were 2% and 99% (active), respectively. The results for the inhibition in experiment [2] and in experiment [3] were 35% and -3%, respectively. Further, the outcome in experiment [5], in experiment [6], in experiment [7] and in experiment [8] was inactive.
Take `CCOC(=O)CCCOc1cc(Cc2cnc(N)nc2N)cc(OC)c1OC`: the values for the growth inhibition in experiment [1] and in experiment [4] were 3% and 97% (active), respectively. The inhibition in experiment [2] was 12%; in experiment [3], -7%. Further, the result in experiment [5], in experiment [6], in experiment [7] and in experiment [8] was inactive.
With `CC(C)(O)CC(C)(C)c1cc(Cl)ccc1O`, the growth inhibition was 1% in experiment [1] and 96% (active) in experiment [4]. In addition, the values for the inhibition in experiment [2] and in experiment [3] were 5% and 7%, respectively. Also, the result in experiment [5], in experiment [6], in experiment [7] and in experiment [8] was inactive.
For the compound `O=C(Nc1ccc(Cn2ncc(N3CCCNCC3)c(Cl)c2=O)cc1)Nc1cccc(Oc2ccccc2)c1`, the values for the growth inhibition in experiment [1] and in experiment [4] were 41% and 81% (active), respectively. For the same compound, the inhibition in experiment [2] is 8%; in experiment [3] it was -5%. The result in experiment [5], in experiment [6], in experiment [7] and in experiment [8] was inactive.
On to `Cc1cccc2[nH]c(-c3cccc(-c4cccc(C(=O)NCCc5cn(C)cn5)c4)c3)nc12`, for which the growth inhibition in experiment [1] was 78% (active); in experiment [4], 101% (active). Also, the inhibition in experiment [2] is 12%; in experiment [3] it was 8%. Further, the result in experiment [5], in experiment [6], in experiment [7] and in experiment [8] was inactive.
With `C=CCc1cc(C)ccc1OCCCON1C(N)=NC(N)=NC1(C)C`, the growth inhibition in experiment [1] and in experiment [4] was 96% (active) in each case. Also, the figures for the inhibition in experiment [2] and in experiment [3] were 64% (active) and -6%, respectively. Besides, the result in experiment [5], in experiment [6], in experiment [7] and in experiment [8] was inactive.
As to `O=C(Nc1ccc(Cl)cc1)OCCn1nnnc1C(c1ccc(Cl)cc1)N1CCOCC1` (stereo not given), the growth inhibition in experiment [1] is 79% (active); in experiment [4], 90% (active). For the same compound, the inhibition is 1% in experiment [2] and 4% in experiment [3]. Also, the result in experiment [5], in experiment [6], in experiment [7] and in experiment [8] was inactive.
Take `CCOc1cc(Cc2cnc(N)nc2N)cc(OC)c1OC`: the growth inhibition was 0% in experiment [1] and 90% (active) in experiment [4]. The values for the inhibition in experiment [2] and in experiment [3] were -3% and -1%, respectively. Moreover, the result in experiment [5], in experiment [6], in experiment [7] and in experiment [8] was inactive.
As to `CC(C)(C)c1ccc(Cn2c(=N)n(CC(=O)c3ccc(-c4ccccc4)cc3)c3ccccc32)cc1`, the growth inhibition is 50% (active) in experiment [1] and 98% (active) in experiment [4]. Besides, the inhibition in experiment [2] was 63% (active); in experiment [3], -5%. For the same compound, the outcome in experiment [5], in experiment [6], in experiment [7] and in experiment [8] was inactive.

Usually inhibition stands for the drop in the measured response relative to a control, in per cent.
